In all, about 69,000 compounds went through this assay and about 420 (0.61%) showed an effect of 50% or more. The sample as a whole holds a higher share of strong results than the screen did.
Biological target: T1, Histidine--tRNA ligase (Leishmania infantum) (UniProt A4I591)
T1 sequence (whole entry): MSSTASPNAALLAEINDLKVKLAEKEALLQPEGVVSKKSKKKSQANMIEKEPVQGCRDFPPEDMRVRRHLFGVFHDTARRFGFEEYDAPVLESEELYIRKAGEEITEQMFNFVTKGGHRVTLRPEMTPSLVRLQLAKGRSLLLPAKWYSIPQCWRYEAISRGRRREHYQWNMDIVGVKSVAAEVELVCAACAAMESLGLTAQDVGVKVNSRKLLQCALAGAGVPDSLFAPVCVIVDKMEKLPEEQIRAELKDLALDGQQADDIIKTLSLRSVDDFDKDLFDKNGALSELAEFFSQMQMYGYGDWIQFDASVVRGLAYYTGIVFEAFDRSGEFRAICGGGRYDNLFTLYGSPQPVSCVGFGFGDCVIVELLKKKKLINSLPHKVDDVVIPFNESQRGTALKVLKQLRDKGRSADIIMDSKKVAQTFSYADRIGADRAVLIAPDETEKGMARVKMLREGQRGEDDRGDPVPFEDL
Experiment: Leishmania infantum Histidine tRNA synthetase (LdHisRS)
Assay type: functional
Set-up: scale not given: in the data most compounds retested in dose-response had high values
Details: 30 µM

SMILES | Percent Effect
O=C1C[C@H]2CC[C@@H](CN1)N2C(=O)CCc1ccccc1 | 8.39%
COCCC(=O)N1C[C@@H]2COC[C@]2(COCc2cccnc2)C1 | 10.7%
CC(=O)NCC1CCN(c2cc(C)nc(-c3ccncc3)n2)CC1 | 59.8%
NC(=O)c1ccccc1-n1cc(-c2cccc(C(=O)O)c2)cn1 | 52.6%
Cc1ccccc1CC(C)(C)NC(=O)CCOc1cccc(C(N)=O)c1 | 1.3%
N#Cc1c(SCCN2CCCCC2)sc2c(O)cc(O)nc12 | 24.7%
Cc1cc(C(=O)NCC(F)(F)F)c2c(C3CCCN3)noc2n1 (stereo unspecified) | 71.7%
Cc1nc(CN(C)C2CCN(Cc3nc4ccccc4s3)C2)no1 (stereo unspecified) | 25.8%
CC(C)c1nnc2n1CCN(C(=O)c1ccc(Cn3cccc3)cc1)C2 | 14.9%
O=C1NC(c2ccccc2)=N[C@@]12CC[C@@H]1CN(Cc3ccncc3)C[C@@H]12 | 25%
CC(=O)N1CCN(C(=O)Cc2cnc(-c3c(Cl)cccc3Cl)s2)CC1 | -1.1%
Cc1nnc(NCCc2coc(-c3ccccc3)n2)c(C#N)c1C | 51.4%
CC(C)CS(=O)(=O)N1C[C@H]2C[C@H](C(=O)N3CCOCC3)[C@@H](C1)O2 | 1.89%
COCC(=O)N1CC[C@H]2O[C@@H](C)C[C@H]2C1 | 12%
O=C(c1ccccn1)N1C[C@H]2CCC[C@@]2(COCC2CCOCC2)C1 | 10.1%
CCC(C)NS(=O)(=O)c1ccc(/C=C\c2onc(C)c2NC(C)=O)cc1 (stereo unspecified) | 5.48%

SMILES | Percent Effect
CC(C)OCCN1CCc2cncnc2C1 | 37.1%
CN(CCCOc1ccccc1Cl)C(=O)CN1CCCCCC1=O | 21.2%
O=C(c1ccc[nH]1)N1C[C@H]2CC[C@@H]1CN(c1ncccn1)C2 | 21.7%
CN(C)CCNC(=O)[C@H]1C[C@@H]2CN(C(=O)NC3CCCC3)C[C@H]1O2 | 8.62%
COc1ccccc1C1CC(=O)Nc2c1c(=O)[nH]n2C(C)C (stereo unspecified) | 16.5%
Cc1nc(CN(C)C2CCN(Cc3nc4ccccc4n3C)C2)no1 (stereo unspecified) | 10.3%
CNC(=O)NC(=O)CN1CCN(CC2CC2)c2ccccc21 | 31.2%
Cc1noc(C(C)Nc2ccc3oc(C(C)C)nc3c2)n1 (stereo unspecified) | 106%
Cn1cc(NC(=O)NCc2ccoc2)ccc1=O | 120%
CCn1cc(-c2cc(-c3ccn(C)c3)nc(N)c2C#N)cc1C#N | 10.4%
CCN1C(=O)C[C@@H]2[C@@H]1CCN2S(=O)(=O)c1cccc(C)c1 | 0%
c1ccc(-c2noc(CN3CCc4cncnc4C3)n2)nc1 | 36%
Cc1cnccc1CNCc1ccc(OC23CCCN(CC2)C3)cc1 (stereo unspecified) | 36.5%
c1ccc2sc(N3CCCN(c4ncnc5c4CCNC5)CC3)nc2c1 | 57.1%
Cc1nccc([C@H]2C[C@@H]3CCN(S(=O)(=O)C4CC4)C[C@H]3O2)n1 | 11.1%

From ChEMBL document CHEMBL3988442, “University of Dundee, Small-Polar-MMV Screening Library” (2021)
